# Data: PubChem BioAssay (NCI)
# Compounds without any hit were thinned out: in the full panel of roughly 83,000, 20% have a hit.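 Cell lines were cultured in 96-well plates, exposed to a single compound concentration, and assessed for percent growth 48 hours later.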 Values without a mark were called inactive. Active and inactive are the calls of the source. The calls were made as follows: active = growth percent below 10; inactive = the rest.
# Test system: CAKI-1 renal
# Assay: NCI-60 one-dose screen, 48 h (100 = growth as untreated, 0 = no growth, -100 = all killed)
# Settings: 10 µM unless noted
row,SMILES,growth
1,NC(=O)C(=O)c1ccccc1NC=O,75.2%
2,N#Cc1c(-c2ccccc2)[nH]c2ncc(-c3ccccc3)n2c1=O,83.4%
3,O=S(=O)(Nc1cc(Cl)ccc1Cl)c1ccc(-c2cnc(C3CC3)o2)cc1,33.5%
4,COc1cc(C2CC(c3ccc(Nc4nc(Nc5ccc(Cl)cc5)nc(Nc5ccc(Cl)cc5)n4)cc3)=NN2C(C)=O)cc(OC)c1OC (stereo not given),90.4%
5,N#Cc1c(-c2ccc(Cl)cc2)c(C#N)c2c(C#N)c(N)nn2c1N,71.6%
6,CC(=O)N1N=C(c2ccc(Nc3nc(Nc4ccccc4)nc(Nc4ccccc4)n3)cc2)CC1c1cccc([N+](=O)[O-])c1 (stereo not given),91.7%
7,N#CC1=C(c2ccccc2)Nc2c(c(-c3ccc(Cl)cc3)nn2-c2ccccc2)C12C(=O)Nc1ccc(Cl)cc12 (stereo not given),44.5%
8,O=C(Nc1nc2ccc(C(=O)N3CCN(/C=C/c4ccccc4)CC3)cc2s1)c1ccc(NCCc2ccccc2)c([N+](=O)[O-])c1,50.6%
9,Cc1ccc(/C=C2\COc3ccc(O)cc3C2=O)cc1,80.8%
10,CCNCCNc1cc(C2CCCCC2)c(C#N)c2nc3ccccc3n12,25.1%
11,Nc1c(C(=O)Nc2ccncc2)sc2nc3c(cc12)C(O)CCC3 (stereo not given),99.6%
12,C=CCN=c1sc2c(n1NC(=O)c1cc3ccc1CCc1ccc(cc1)CC3)C(=O)c1ccccc1C2=O,20.3%
13,Cc1nc2sc(C(=O)Nc3cccc(Br)c3)c(N)c2cc1C(O)c1ccccc1 (stereo not given),46.4%
14,Cc1cc(S(=O)(=O)/N=C(\N)n2nc(C)c(C)c2C)c(SCc2ccccc2)cc1Cl,71.9%
15,Oc1ccc(Cl)cc1/C=N\NC(=S)N/N=C/c1cc(Cl)ccc1O,-7.22% (active)
16,O=C(/C=C/c1cccs1)Nc1ncc(Cc2ccccc2F)s1,23%
17,COC(=O)CC[C@H](C)[C@H]1CC[C@H]2[C@@H]3CC[C@@H]4CC5(CC[C@]4(C)[C@H]3CC(=O)[C@]12C)Nc1ccccc1NC5=NC(C)(C)C (stereo not given in full),59.2%
18,CC1CCc2c(C(=O)Nc3ncc(Cc4cccc([N+](=O)[O-])c4)s3)csc2C1 (stereo not given),19.2%
19,O=C1/C=C/[C@@H](O)[C@@H]2C[C@@H](O)C[C@H]2/C=C/CCC[C@H](CCc2ccccc2)O1,-8.69% (active)
20,O=C(Nc1ccccc1O)c1ccc(CNC(=O)c2sccc2Nc2ccnc(C(F)(F)F)c2)cc1,35.2%

row,SMILES,growth
1,COc1ccc(C(=O)/C=C/c2c(C(F)(F)F)nc3ccccn23)cc1OC,-5.18% (active)
2,CCC(=C(c1ccc(OCCN2CCCCC2)cc1)c1ccc(OCCN2CCCCC2)cc1)c1ccc(Cl)cc1,-95.6% (active)
3,O=C1Nc2ccc(C(=O)O)cc2/C1=N/c1nnc(Sc2ccccc2)s1,85.9%
4,CCN1CCN(C(=O)[C@]23CCC(C)(C)C[C@@H]2C2=CC[C@@H]4[C@@]5(C)CCC(=O)C(C)(C)[C@@H]5CC[C@@]4(C)[C@]2(C)CC3)CC1,60%
5,Nc1ncnc2c1C(c1ccccc1)c1ccc3ccccc3c1O2 (stereo not given),81.1%
6,Cn1cc(-c2ccc3nc(-c4ccc(CC(=O)ONc5cc(C(C)(C)C)on5)cc4)cnc3c2)cn1,6.91% (active)
7,Cc1ccc2c(c1)=C/C(=C\c1cc(-c3ccccc3)oc1O)C(=O)N=2,91.1%
8,COc1ccc(-c2nc3c(ncc4ccc(=O)[nH]c43)s2)cc1,67.6%
9,CC1CN(S(=O)(=O)c2oc(-c3ccc(Cl)cc3)nc2C#N)CC(C)O1 (stereo not given),91.2%
10,C#CCOC(=O)/C=C/c1cn(-c2ccccc2)nc1-c1ccc(OC)cc1,67.6%
11,O=C(Nc1cccc(Cl)c1)Nc1cccc(Cn2c(=O)[nH]c3ccc(Oc4ncccn4)cc3c2=O)c1,63.8%
12,COc1ccc(/C=C/C(=O)c2cc3c(N)c(C(=O)Nc4cccc5ccccc45)sc3nc2C)cc1,48.6%
13,CCCNc1nc2ccccc2c2c1S(=O)(=O)c1ccc(Cl)cc1C2=O,18.2%
14,NC(=O)CSc1oc(-c2ccccc2)nc1S(=O)(=O)c1ccc(Br)cc1,87.9%
15,N#CSc1c[nH]c2cccc(/C=C/C(=O)/C=C(/C=C/c3cccc4[nH]cc(SC#N)c34)OB(F)F)c12,-12.5% (active)
16,C=C1C(=O)O[C@H]2[C@H]1CC/C(COC(=O)NCc1ccc(Cn3c(=O)sn(CCCCC)c3=O)cc1)=C\CC[C@@]1(C)O[C@@H]21,36.4%
17,N#CC(C#N)N=Nc1ccc(Br)cc1,6.33% (active)
18,COc1ccc(-c2noc(C(=O)O)c2-c2cc(OC)c(OC)c(OC)c2)cc1,22.6%
19,COc1c(B(O)O)cccc1-c1cc(C)c2c(ccc3[nH]ncc32)n1,-17.9% (active)
20,COc1ccc2cc1Oc1ccc(cc1)C[C@H]1c3c(cc4c(c3Oc3cc5c(cc3OC)CCN(C)[C@@H]5C2)OCO4)CCN1C,70.8%
